Assay results published in PubChem BioAssay AID1159580 (chemical genetic matrix, 2015).
Out of some 5,500 compounds screened, about 2,000 (36%) were called active. Not shown: some 18% with an inconclusive outcome. Cut-off read from the data, not from the text of the source: active = normalized growth mostly below about 0.91 (no sharp cut-off); inconclusive = no clear call, values can overlap the other calls; inactive = mostly above about 0.92. The list shows a part of the results.

Assay: chemical genetic growth profiling, strain panel (AID 1159580);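 note: tested at 20 µM; growth read once vehicle control cultures reached saturation at 30 °C; 1 = growth at the plate median or of vehicle wells; lower values mean less growth of the strain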
Details: growth OD

Measured: normalized growth

O=C(/C=C/C=C/c1ccc2c(c1)OCO2)N1CCCCC1
active: S. cerevisiae deletion strains, locus YKR001C, strain vps1, hits give low values 0.796 | S. cerevisiae deletion strains, locus YLR221C, strain rsa3, hits give low values 0.9 | S. cerevisiae deletion strains, locus YLR262C, strain YPT6 (second series), hits give low values 0.71 | S. cerevisiae deletion strains, locus YLR268W, strain sec22, hits give low values 0.807 | S. cerevisiae deletion strains, locus YLR320W, strain mms22, hits give low values 0.808 | S. cerevisiae deletion strains, locus YLR342W, strain FKS1 (second series), hits give low values 0.781 | S. cerevisiae deletion strains, locus YLR342W, strain FKS1, hits give low values 0.851 | S. cerevisiae deletion strains, locus YLR418C, strain cdc73, hits give low values 0.701 | S. cerevisiae deletion strains, locus YNL071W, strain lat1, hits give low values 0.674 | S. cerevisiae deletion strains, locus YNL307C, strain MCK1, hits give low values 0.729 | S. cerevisiae deletion strains, locus YOR184W, strain ser1, hits give low values 0.753 | S. cerevisiae deletion strains, locus YOR270C, strain vph1, hits give low values 0.633 | S. cerevisiae deletion strains, locus YPL051W, strain arl3, hits give low values 0.896 | S. cerevisiae deletion strains, locus YPR163C, strain tif3, hits give low values 0.856
inactive: S. cerevisiae deletion strains, locus YJR075W, strain HOC1, hits give low values 0.9 | S. cerevisiae deletion strains, locus YKL009W, strain mrt4, hits give low values 0.886 | S. cerevisiae deletion strains, locus YKL068W, hits give low values 0.966 | S. cerevisiae deletion strains, locus YKL085W, strain MDH1 (second series), hits give low values 0.953 | S. cerevisiae deletion strains, locus YKL085W, strain MDH1, hits give low values 0.953 | S. cerevisiae deletion strains, locus YKL160W, strain elf1, hits give low values 0.919 | S. cerevisiae deletion strains, locus YKL190W, strain CNB1, hits give low values 0.974 | S. cerevisiae deletion strains, locus YKR026C, strain gcn3, hits give low values 0.992 | S. cerevisiae deletion strains, locus YKR091W, strain srl3, hits give low values 0.977 | S. cerevisiae deletion strains, locus YLL001W, strain dnm1, hits give low values 0.935 | S. cerevisiae deletion strains, locus YLL026W, hits give low values 0.956 | S. cerevisiae deletion strains, locus YLL041C, strain sdh2, hits give low values 0.964 | S. cerevisiae deletion strains, locus YLR027C, strain aat2, hits give low values 0.945 | S. cerevisiae deletion strains, locus YLR039C, strain RIC1, hits give low values 0.72 | S. cerevisiae deletion strains, locus YLR058C, strain SHM2, hits give low values 0.968 | S. cerevisiae deletion strains, locus YLR102C, strain apc9, hits give low values 0.94 | S. cerevisiae deletion strains, locus YLR113W, strain HOG1, hits give low values 0.973 | S. cerevisiae deletion strains, locus YLR258W, strain gsy2, hits give low values 0.92 | S. cerevisiae deletion strains, locus YLR262C, strain YPT6, hits give low values 0.785 | S. cerevisiae deletion strains, locus YLR330W, strain CHS5, hits give low values 0.969 | S. cerevisiae deletion strains, locus YLR357W, strain rsc2, hits give low values 1.08 | S. cerevisiae deletion strains, locus YLR370C, strain arc18, hits give low values 0.952 | S. cerevisiae deletion strains, locus YLR371W, strain rom2, hits give low values 0.959 | S. cerevisiae deletion strains, locus YLR384C, strain iki3, hits give low values 0.976 | S. cerevisiae deletion strains, locus YML016C, strain PPZ1, hits give low values 0.961 | S. cerevisiae deletion strains, locus YML032C, strain rad52, hits give low values 0.914 | S. cerevisiae deletion strains, locus YML120C, strain ndi1, hits give low values 0.932 | S. cerevisiae deletion strains, locus YML124C, strain tub3, hits give low values 0.945 | S. cerevisiae deletion strains, locus YMR058W, strain fet3, hits give low values 0.93 | S. cerevisiae deletion strains, locus YMR078C, strain ctf18, hits give low values 0.932 | S. cerevisiae deletion strains, locus YMR125W, strain sto1, hits give low values 0.961 | S. cerevisiae deletion strains, locus YMR129W, hits give low values 0.959 | S. cerevisiae deletion strains, locus YMR205C, strain PFK2, hits give low values 0.892 | S. cerevisiae deletion strains, locus YMR223W, strain ubp8, hits give low values 0.91 | S. cerevisiae deletion strains, locus YMR231W, strain pep5, hits give low values 0.99 | S. cerevisiae deletion strains, locus YMR263W, strain SAP30, hits give low values 0.921 | S. cerevisiae deletion strains, locus YMR307W, strain GAS1, hits give low values 0.621 | S. cerevisiae deletion strains, locus YNL067W, strain RPL9B, hits give low values 0.907 | S. cerevisiae deletion strains, locus YNL128W, strain TEP1, hits give low values 0.991 | S. cerevisiae deletion strains, locus YNL153C, strain GIM3, hits give low values 0.953 | S. cerevisiae deletion strains, locus YNL183C, strain NPR1, hits give low values 0.95 | S. cerevisiae deletion strains, locus YNL209W, strain ssb2, hits give low values 0.949 | S. cerevisiae deletion strains, locus YNL233W, strain BNI4, hits give low values 0.89 | S. cerevisiae deletion strains, locus YNL248C, strain rpa49, hits give low values 0.94 | S. cerevisiae deletion strains, locus YNL250W, strain rad50, hits give low values 0.95 | S. cerevisiae deletion strains, locus YNL271C, strain bni1, hits give low values 0.933 | S. cerevisiae deletion strains, locus YNL298W, strain CLA4, hits give low values 0.92 | S. cerevisiae deletion strains, locus YNL322C, strain KRE1 (second series), hits give low values 0.965 | S. cerevisiae deletion strains, locus YNL322C, strain KRE1, hits give low values 0.981 | S. cerevisiae deletion strains, locus YNR049C, strain mso1, hits give low values 0.977 | S. cerevisiae deletion strains, locus YNR052C, strain pop2, hits give low values 0.963 | S. cerevisiae deletion strains, locus YOL006C, strain TOP1, hits give low values 0.598 | S. cerevisiae deletion strains, locus YOL012C, strain htz1 1.13 | S. cerevisiae deletion strains, locus YOL147C, strain pex11, hits give low values 0.951 | S. cerevisiae deletion strains, locus YOR001W, strain rrp6, hits give low values 0.956 | S. cerevisiae deletion strains, locus YOR061W, strain CKA2, hits give low values 0.979 | S. cerevisiae deletion strains, locus YOR069W, strain VPS5, hits give low values 0.98 | S. cerevisiae deletion strains, locus YOR070C, strain gyp1, hits give low values 0.935 | S. cerevisiae deletion strains, locus YOR080W, strain dia2, hits give low values 0.996 | S. cerevisiae deletion strains, locus YOR083W, strain WHI5, hits give low values 0.909 | S. cerevisiae deletion strains, locus YOR106W, strain vam3, hits give low values 0.925 | S. cerevisiae deletion strains, locus YOR136W, strain idh2, hits give low values 0.964 | S. cerevisiae deletion strains, locus YOR144C, strain elg1, hits give low values 0.948 | S. cerevisiae deletion strains, locus YOR231W, strain MKK1, hits give low values 0.982 | S. cerevisiae deletion strains, locus YOR265W, strain rbl2, hits give low values 0.961 | S. cerevisiae deletion strains, locus YOR290C, strain snf2, hits give low values 0.929 | S. cerevisiae deletion strains, locus YOR316C, strain cot1, hits give low values 0.946 | S. cerevisiae deletion strains, locus YPL055C, strain LGE1, hits give low values 0.827 | S. cerevisiae deletion strains, locus YPL078C, strain atp4, hits give low values 0.914 | S. cerevisiae deletion strains, locus YPL106C, strain sse1, hits give low values 0.92 | S. cerevisiae deletion strains, locus YPL240C, strain hsp82, hits give low values 0.946 | S. cerevisiae deletion strains, locus YPL241C, strain CIN2, hits give low values 0.969 | S. cerevisiae deletion strains, locus YPL256C, strain CLN2, hits give low values 0.914 | S. cerevisiae deletion strains, locus YPR119W, strain clb2, hits give low values 0.936 | S. cerevisiae deletion strains, locus YPR141C, strain kar3, hits give low values 0.946 | S. cerevisiae deletion strains, locus YPR167C, strain met16, hits give low values 0.948 | S. cerevisiae deletion strains, strain wtn01, hits give low values 0.9 | S. cerevisiae strains, strain wild type, hits give low values 0.948
